# Source: PubChem BioAssay (National Center for Advancing Translational Sciences (NCATS))
# Sampled rows, rich in hits. Any-hit rate of the full collection: about 3%.
# RE007 growth inh: less growth of the S. pombe RE007 Vpr strain. hit rate 0.21% among 360,000. Potency, µM (highest dose often 92.2 µM), for the others: top-dose activity change, negative = less growth, hits mostly inhibitors. S. pombe RE007 Vpr strain, BacTiter-Glo ATP luminescence, 24 h. AID 651644; active means well fitted falling curve with a large enough effect; inconclusive means small, poorly fitted or top-dose-only effect; inactive means no such curve, though single readings can be large or run the other way; further: nearly all actives have a fitted effect of over 50% in size
#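 Fission yeast strain RE007, carrying one chromosomally integrated HIV-1 vpr copy, was seeded at OD 0.01 in PMG+AL medium with 23 nL pinned compound. After 24 h at 30 °C and 99% humidity, viability was read by BacTiter-Glo luminescence.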
# LmPK inhibitor: LmPK (Leishmania mexicana) enzyme inhibition; hit rate 0.37% among 290,000; purified LmPK, Kinase-Glo ATP luminescence, 1 h; Q27686; Potency, µM (titrated, usually from 57.5 µM), without a hit: top-dose activity change, negative = inhibition, actives largely listed as inhibitors; AID 1721
# Target sequence (Q27686 whole entry, looked up): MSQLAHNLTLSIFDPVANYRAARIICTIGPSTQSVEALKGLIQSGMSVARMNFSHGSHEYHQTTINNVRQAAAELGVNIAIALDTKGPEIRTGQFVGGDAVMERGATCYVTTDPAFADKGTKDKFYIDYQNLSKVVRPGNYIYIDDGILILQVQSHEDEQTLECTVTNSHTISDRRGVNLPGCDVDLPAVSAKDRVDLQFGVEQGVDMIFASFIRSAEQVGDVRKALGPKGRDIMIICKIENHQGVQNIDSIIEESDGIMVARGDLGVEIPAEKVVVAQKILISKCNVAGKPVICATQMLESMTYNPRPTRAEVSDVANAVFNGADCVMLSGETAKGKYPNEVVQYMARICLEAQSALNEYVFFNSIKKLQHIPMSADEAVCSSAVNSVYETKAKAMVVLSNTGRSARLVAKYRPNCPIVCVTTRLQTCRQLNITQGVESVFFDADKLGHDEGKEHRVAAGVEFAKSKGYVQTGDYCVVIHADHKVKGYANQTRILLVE
#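 ATP generated from ADP (0.1 mM) and PEP (0.5 mM) by 0.1 nM LmPK over 1 h at room temperature (pH 7.2 imidazole buffer) was detected by coupled luciferase luminescence. Values were normalized to uninhibited and no-enzyme wells.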
# TbPYK inhibitor: inhibitors of Trypanosoma brucei pyruvate kinase. Q57TT1. TbPYK enzyme, Kinase-Glo Plus ATP luminescence, 45 min. Potency, µM (doses to about 76.8 µM), for inactives: at the top dose activity, negative = inhibition, hits mostly inhibitors. hit rate 0.12% among 410,000; further: nearly all actives have a fitted effect of over 50% in size
#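 T. brucei PYK with substrate was exposed to pin-transferred compounds across a concentration series, then started with 130 uM ADP (final). After 45 min at room temperature, Kinase-Glo Plus luminescence was read, normalized and curve-fitted.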
# Sm TGR block: blocks Schistosoma mansoni thioredoxin glutathione reductase. hit rate 3% among 360,000. AID 485364. Potency, µM (titrated, usually from 114 µM), inactives show top-dose activity change, negative = inhibition, hits mostly inhibitors. purified TGR, DTNB reduction, TNB absorbance 405 nm; further: nearly all actives have a fitted effect of over 60% in size
#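 First, TGR (20 nM dispensed) and NADPH were mixed with compound. Second, a 15 min room-temperature incubation followed. Third, further NADPH and then DTNB were added to start the reaction. Finally, TNB absorbance was monitored kinetically.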
# Starred values were filed as active, the others as inactive; ? = inconclusive; / = no result given; [ ] = remark or other dose. Unless noted, the call rests on the fitted dose curve; in most records, active means well fitted curve in the direction sought with a large enough effect; inconclusive means small, poorly fitted or top-dose-only effect, or another doubt; inactive means no such curve, though single readings can be large; an effect the other way counts as inactive or inconclusive. On the % scale 0 is the no-effect control and ±100 the full control effect; potency means the concentration at half of the fitted maximal effect.
SMILES,RE007 growth inh,LmPK inhibitor,TbPYK inhibitor,Sm TGR block
Cc1cc(C(=O)NNC(=S)NCc2ccco2)n(C)n1,14%,-1%,-18%,22µM*
Cc1ccc(CN(C(=O)COc2ccccc2Cl)c2ccccn2)o1,/,/,-22%,40µM*
CCOC(=O)[C@]12CCC=C1N(Cc1ccco1)C(=O)[C@H](CC(=O)NCCc1ccccc1OC)C2,9%,/,-18%,/
Cc1ccccc1Cn1c(=O)n(CCCCCC(=O)NCc2ccc3c(c2)OCO3)c(=O)c2sccc21,/,/,-9%,-2%
CCOC(=O)c1cc(-c2ccc(Cl)cc2)nc2c1c(C)nn2CCC#N,5%,-2%,-2%,8%
O=Cc1cccc(OC(=O)/C=C/c2ccco2)c1,?,15%,1%,28µM*
O=C(Nc1ccccn1)c1csc2c1CCCC2,?,-11%,0%,/
O=C(c1ccc2c(c1)N(Cc1cccc(Cl)c1)C(=O)c1ccccc1S2(=O)=O)N1CCc2ccccc21,/,/,3%,9%
CC(CNC(=O)c1ccc(Cn2c(=O)c3cccn3c3cccnc32)cc1)c1ccccc1 (stereo not given),/,/,-4%,5%
CCCCOc1ccc(C(O)(CCN2CCOCC2)c2ccccc2)cc1 (stereo not given),-5%,3%,0%,14µM*
Cc1cccc(NS(=O)(=O)c2ccc(-c3ccc(=O)[nH]n3)o2)c1,19%,-1%,-4%,40µM*
N#CCCn1cc(C(=O)Nc2ccc(C(=O)O)cc2)c(-c2cccc(Br)c2)n1,-9%,10%,1%,100µM*
COc1ccccc1CNC(=O)C1CCCN(S(=O)(=O)c2ccc3c(c2)CCCN3C(C)=O)C1 (stereo not given),/,/,-6%,4%
O=C(O)c1ccc(N/N=C/c2ccc(C(F)(F)F)cc2)cc1,35µM*,1%,-11%,-3%
O=C1C=CC(=O)N1c1ccc(Sc2ccc([N+](=O)[O-])cc2)cc1,/,?,/,3.2µM*
Cc1cc(C)c(S(=O)(=O)N/N=C/c2ccc([N+](=O)[O-])o2)c(C)c1,-26%,4%,-16%,7.1µM*
CN(C)c1ccc(/C=N/NC(=O)C2COc3ccccc3O2)o1 (stereo not given),2%,7%,28µM*,16µM*
CCc1nc2ccccc2c(C(=O)OCC(=O)NCc2ccco2)c1C,27%,-3%,-3%,35µM*
CCCN(CCC)C1CC(=O)N(Cc2ccccc2)C1=O (stereo not given),14µM*,-1%,-9%,10µM*
CCc1nnc(NC(=O)c2nc(Cl)ccc2Cl)s1,-7%,-16%,-1%,-6%
COc1ccc(C2=CC(c3c(C)nn(-c4ccccc4)c3Cl)n3nnnc3N2)cc1OC (stereo not given),18%,1%,-7%,18µM*
CCN(CC)S(=O)(=O)c1cccc(C(=O)NCCc2ccccc2)c1,15%,/,2%,/
COc1cc(/C=C/C(=O)OCC(=O)Nc2oc(C)c3c(C)n[nH]c(=O)c23)ccc1OC(F)F,-14%,/,-18%,22µM*
O=C(O)Cn1nc(N2CCN(c3ccccc3)CC2)ccc1=O,/,/,-5%,?
CCOC(=O)C1=C(Cc2ccc(Cl)cc2)C(=O)c2ccccc2C1=O,35µM*,?,?,3.5µM*
SMILES,RE007 growth inh,LmPK inhibitor,TbPYK inhibitor,Sm TGR block
CCCN1C(=O)CC(Sc2ncccc2C(=O)O)C1=O (stereo not given),3%,3%,-1%,-2%
COc1ccc(S(=O)(=O)N(C)CC(=O)N2CCCC2)cc1OC,-5%,0%,2%,3%
O=C(NCCSc1c(-c2ccc(Br)cc2)[nH]c2ccccc12)c1ccc(S(=O)(=O)N2CCOCC2)cc1,/,/,-5%,4%
COc1ccc2c(c1)CC/C(=C/c1ccncc1)C2=O,?,-19%,-9%,4%
CCOc1cc(CNc2ccc(O)cc2)cc(Cl)c1OCc1ccccc1,/,/,-16%,-19%
CC(/C=N\NC(=O)CN1CCN(Cc2ccccc2)CC1)=C\c1ccco1,7%,3%,-5%,-21%
Cc1ccc(S(=O)(=O)NCC(=O)N(CC(=O)NCc2ccco2)Cc2ccc(F)cc2)cc1,3%,1%,9%,3%
Cc1cc2c3c(c1)C(C)CC(C)(C)N3C(=O)C2=C(C#N)C#N (stereo not given),-3%,-9%,4%,4µM*
COc1ccc(C2=NO[C@@H]3C(=O)N(c4c(C)cccc4C)C(=O)[C@H]23)cc1OC,-13%,11%,-18%,?
COc1ccc(C(C)=O)cc1COC(=O)c1ccc(S(=O)(=O)N2CCOCC2)cc1,-17%,-1%,3%,18µM*
COc1ccc(C(=O)NC(=S)NCc2ccco2)cc1,-21%,6%,-4%,7.1µM*
CCN(CC)S(=O)(=O)c1ccc2nc(NC(=O)c3cccnc3)sc2c1,/,/,0%,-12%
O=C1c2cccnc2C(Nc2ccccc2Br)N1Cc1ccco1 (stereo not given),5%,-3%,-2%,22µM*
